NadD inh: inhibitors of Staphylococcus aureus NadD | purified NadD enzyme, colorimetric absorbance read-out | inhibition, % at 20 µM | 0.78% of 360,000 active | AID 602399; in the data active means inhibition above about 26%
GRK2 inh: blocks RNA aptamer binding to human GRK2. P25098. bead flow cytometry, FAM-aptamer displacement from GRK2. inhibition of aptamer binding, % at 10 µM. 0.59% of 330,000 active. AID 488847;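 active means inhibition of aptamer binding above 40%, roughly 3 SD of noise, on plates passing a quality check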;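 further: median bead fluorescence of bound FAM aptamer so fluorescent compounds give negative values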
PP1 inh: counter-screen for PP5 inhibitors: inhibitors of human PP1-alpha. purified PP1alpha, OMFP fluorescence. 0.9% of 320,000 active. P62136. inhibition, % at 6.7 µM;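 active means inhibition above the mean inhibition of all tested compounds plus 3 SD, computed separately for each screening campaign, cut at about 15% in these data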
Target sequence (P62136 whole entry, looked up): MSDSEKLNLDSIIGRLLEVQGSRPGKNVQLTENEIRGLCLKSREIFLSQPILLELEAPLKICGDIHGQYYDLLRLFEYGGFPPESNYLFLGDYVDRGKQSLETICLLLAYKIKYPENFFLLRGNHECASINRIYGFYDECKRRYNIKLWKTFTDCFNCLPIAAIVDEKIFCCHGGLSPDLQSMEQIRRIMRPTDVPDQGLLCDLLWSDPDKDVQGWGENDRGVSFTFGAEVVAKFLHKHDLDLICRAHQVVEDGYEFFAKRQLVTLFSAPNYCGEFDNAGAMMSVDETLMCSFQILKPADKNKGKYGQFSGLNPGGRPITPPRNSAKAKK
B2AR ag: human beta-2 adrenergic receptor agonism by FAP; 0.43% of 340,000 active; P07550; AID 504454; Am2.2-beta2AR cells, FAP receptor internalization, flow cytometry; response, % (concentration not given with the values);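 active means response above a set limit, near 3 SD of response in nonfluorescent compounds, cut at about 42% in these data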
Granule exo inh: blocks lytic granule exocytosis; AID 651702; inhibition, % at 10 µM; 0.66% of 360,000 active; TALL-104 LAMP-1 surface exposure, flow cytometry; cells stimulated with thapsigargin and PMA;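 active means inhibition above about 55%, limit read from the data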
Hits are given with their value. Most compounds without a hit are left out; they make up all but 2.9% or so of the library.

CCCOc1cccc(C2C(C(=O)c3cc4ccccc4o3)=C(O)C(=O)N2c2cc(C)on2)c1 (configuration not stated) was read as NadD inh inactive, GRK2 inh inactive, PP1 inh 26, B2AR ag inactive and Granule exo inh inactive.
Screening COc1ccc(NC(=O)/C(Cl)=C(/Cl)S(=O)(=O)Cc2ccc(C)cc2)cn1 returned NadD inh inactive, B2AR ag 61.8 and Granule exo inh 97.1.
Screening Cc1ccc(/C=C2/SC(=S)N(c3ccc(S(=O)(=O)Nc4nccs4)cc3)C2=O)cc1 returned NadD inh 62.3, GRK2 inh inactive, PP1 inh inactive, B2AR ag inactive and Granule exo inh inactive.
Screening O=C(O)c1ccccc1NC(=O)c1ccccc1Nc1ccccc1 returned NadD inh inactive, GRK2 inh inactive, PP1 inh 17, B2AR ag inactive and Granule exo inh inactive.
For CCOC(=O)c1c(NC(=O)Cn2cnc3scc(-c4ccc(C)cc4)c3c2=O)sc(C)c1C the results were NadD inh inactive, GRK2 inh inactive, PP1 inh 16.2, B2AR ag inactive and Granule exo inh inactive.
`CC(C)C[C@@H](CN1CCC[C@@H]1CN1C(=S)NC[C@@H]1Cc1ccc(O)cc1)N1C[C@H](Cc2ccc(O)cc2)N(CC2CCCCC2)C1=S` gave NadD inh 42 and Granule exo inh inactive.
Screening CC(=O)Nc1nonc1NC(C)=O returned NadD inh inactive, GRK2 inh inactive, PP1 inh inactive, B2AR ag inactive and Granule exo inh inactive.
Screening CN(CC(=O)Nc1ccc(N2CCOCC2)cc1)CC(=O)Nc1ccc(C(F)(F)F)cc1 returned NadD inh inactive, GRK2 inh inactive, PP1 inh inactive, B2AR ag inactive and Granule exo inh inactive.
Cc1ccc2nc(N3CCCCC3)c(C=O)c(=O)n2c1 was read as GRK2 inh inactive and PP1 inh inactive.
C=CCc1cccc2cc(C(=O)Nc3ccc(S(=O)(=O)Nc4nnc(CC)s4)cc3)c(=O)oc12 was read as NadD inh 50, GRK2 inh inactive, PP1 inh inactive, B2AR ag inactive and Granule exo inh inactive.
Screening COC(=O)c1c(NC(=O)COC(=O)[C@@H](NS(=O)(=O)c2cccc(Cl)c2)C(C)C)sc2c1CCC2 returned NadD inh inactive, GRK2 inh inactive, PP1 inh 15, B2AR ag inactive and Granule exo inh inactive.
`COc1ccc(-n2c(SC)nc(O)c(Cc3ccccc3)c2=O)cc1` gave NadD inh inactive, GRK2 inh inactive, PP1 inh inactive, B2AR ag inactive and Granule exo inh inactive.
O=[N+]([O-])c1ccc(Cl)c(S(=O)(=O)N2CCCCCC2)c1 was read as NadD inh inactive, GRK2 inh inactive, PP1 inh inactive, B2AR ag inactive and Granule exo inh inactive.
For CCCOc1ccc(/C=N/NC(=S)Nc2ccccc2[N+](=O)[O-])c(O)c1 the results were GRK2 inh inactive and PP1 inh 15.
For COc1ccc(CCN2CC(C(=O)N(C)Cc3c(C)n[nH]c3C)CCC2=O)cc1 (configuration not stated) the results were NadD inh inactive, B2AR ag inactive and Granule exo inh inactive.
`O=[N+]([O-])c1ccc(/C=N/Nc2nc(N3CCCCC3)nc(N3CCCCC3)n2)cc1` gave NadD inh inactive, GRK2 inh inactive, PP1 inh inactive, B2AR ag inactive and Granule exo inh inactive.
Cc1nn(-c2ccccc2)c(C)c1NC(=O)COC(=O)CCc1ccccc1 was read as NadD inh inactive, GRK2 inh inactive, PP1 inh inactive, B2AR ag inactive and Granule exo inh inactive.
Screening CC(C)Cc1nnc(NC(=O)CCC(=O)N2CCCCC2)s1 returned NadD inh inactive, GRK2 inh inactive, PP1 inh inactive, B2AR ag inactive and Granule exo inh inactive.
Screening CC1=NOC(=O)/C1=C\c1ccc(-c2ccc(Cl)c(C(=O)O)c2)o1 returned NadD inh inactive, B2AR ag inactive and Granule exo inh inactive.
For Cc1cccnc1NC(=O)CNC(=O)c1sc2ccccc2c1Cl the results were NadD inh inactive, GRK2 inh inactive, PP1 inh inactive, B2AR ag inactive and Granule exo inh inactive.
CC1CCN(Cc2c(C(=O)N/N=C/c3cc(Cl)ccc3O)nnn2-c2nonc2N)CC1 was read as NadD inh 30, GRK2 inh inactive, PP1 inh inactive, B2AR ag inactive and Granule exo inh inactive.
For Cc1ccc([N+](=O)[O-])cc1NC(=O)c1ccc2c(c1)OCO2 the results were NadD inh inactive, GRK2 inh inactive, PP1 inh inactive, B2AR ag inactive and Granule exo inh inactive.
Screening Cc1ccccc1NC(=O)CN1C(=O)S/C(=C\c2ccc(-c3cc(C(=O)O)ccc3C)o2)C1=O returned NadD inh 40.6, B2AR ag inactive and Granule exo inh inactive.
`O=C1C2N=NN(CC(=O)N3N=C(c4ccccc4)CC3c3ccc([N+](=O)[O-])cc3)C2C(=O)N1c1ccccc1` (configuration not stated) gave GRK2 inh inactive and PP1 inh 16.
For CCN(CCCNc1cc2c(c(N)c1S(=O)(=O)O)C(=O)c1ccccc1C2=O)c1ccccc1 the results were NadD inh 52 and Granule exo inh inactive.
O=C1N[C@@H](Cc2ccccc2)C(=O)N2CCCC12 (some centres not stated) was read as NadD inh inactive, GRK2 inh inactive, B2AR ag inactive and Granule exo inh inactive.
For O=C(O)c1ccc(Cn2cc(/C=C\[N+](=O)[O-])c3ccccc32)o1 the results were NadD inh inactive, GRK2 inh inactive, PP1 inh inactive, B2AR ag inactive and Granule exo inh inactive.
COC(=O)C1=C(O)/C(=C\c2cc(C)n(-c3ccc(F)cc3)c2C)N=C1C was read as NadD inh inactive, GRK2 inh inactive, PP1 inh inactive, B2AR ag 69 and Granule exo inh inactive.
CCCC/C(O)=C1\C(=O)CCCC1=NCCc1c(C)[nH]c2ccccc12 was read as NadD inh inactive, GRK2 inh inactive, PP1 inh inactive, B2AR ag inactive and Granule exo inh inactive.
COc1ccc(C(C)=NNC(=O)c2cccc(S(=O)(=O)N3CCCC3)c2)cc1 was read as NadD inh inactive, GRK2 inh inactive, B2AR ag inactive and Granule exo inh inactive.
`CCc1ccccc1NC(=O)CNC(=O)c1cc(C2CC2)nn1-c1ccccc1` gave NadD inh inactive, GRK2 inh inactive, PP1 inh inactive, B2AR ag inactive and Granule exo inh inactive.
Screening CN(C)c1ccc(Cc2cc3c(O)ccc(O)c3cc(Cc3ccc(N(C)C)cc3)c2=O)cc1 returned NadD inh 67.6, B2AR ag inactive and Granule exo inh 103.6.
For CCn1c(=O)c(C(=O)CN2c3ccccc3CC2C)c(N)n(Cc2ccccc2)c1=O (configuration not stated) the results were NadD inh inactive, GRK2 inh inactive, PP1 inh 16, B2AR ag inactive and Granule exo inh inactive.
For COC(=O)c1ccc(CNC(=O)c2ccccc2C(=O)NCC2(CBr)OCCO2)cc1 the results were NadD inh inactive and Granule exo inh inactive.
